Calls of active or inactive are those of the source.
How the values were obtained:
[1] = system: Plasmodium falciparum Sir2 (PF13_0152, Sir2A); assay: Plasmodium falciparum Sir2A binding compounds – biochemical, small-molecule microarray, 635 nm fluorescence, primary screen (AID 1098); details: fluorescence 635 nm, higher = more signal;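 also: score merges spot fluorescence intensity with its signal-to-noise ratio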
[2] = probe aDKK1 binding to arrayed compounds – biochemical, biotinylated probe, 635/667 nm fluorescence, primary screen (AID 1099); details: small-molecule microarray, higher = more signal;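 also: score merges 667nm spot fluorescence with signal to noise across triplicate slides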
[3] = probe aCHRDL2 binding to arrayed compounds – biochemical, biotinylated probe, 635/667 nm fluorescence, primary screen (AID 1100); details: small-molecule microarray, higher = more signal
[4] = change in splice reporter luminescence, either direction, cell-based, HEK293, spliceosome inhibition project, primary screen (AID 1101); details: HEK293 splicing luciferase reporter, 24 h, higher = more signal, called active from +8 up or from −8 down;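 also: HEK293 cells carrying a splicing-competent luciferase reporter gene; test concentration not given here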
[5] = molecular target: Fibroblast growth factor 10 (Homo sapiens) (UniProt O15520); assay: compounds binding fibroblast growth factor 10 – biochemical, small-molecule microarray, 635 nm fluorescence, primary screen (AID 1102); details: FGF10 binding, fluorescence 635 nm, higher = more signal
[6] = system: glycogen synthase kinase-3 (GSK3A per assay name; protocol says GSK3B); assay: compounds binding glycogen synthase kinase-3 – biochemical, small-molecule microarray, 635 nm fluorescence, GSK3A, primary screen (AID 1103); details: fluorescence 635 nm, higher = more signal; also: the record names both GSK3A and GSK3B
[7] = molecular target: Epidermal growth factor receptor (Homo sapiens) (UniProt P00533); assay: compounds binding epidermal growth factor receptor – biochemical, small-molecule microarray, 635 nm fluorescence, primary screen (AID 1104); details: EGFR binding, higher = more signal;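 also: score merges 667 nm emission intensity with spot signal to noise over triplicate slides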
[8] = molecular target: Follistatin-related protein 3 (Homo sapiens) (UniProt O95633); assay: compounds binding follistatin-related protein 3 – biochemical, small-molecule microarray, 635 nm fluorescence, primary screen (AID 1105); details: FSTL3 binding, higher = more signal;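 also: score merges emission near 667 nm and signal to noise per printed spot across three slides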
[9] = molecular target: Dickkopf-related protein 1 (Homo sapiens) (UniProt O94907); assay: small molecules binding DKK1 protein – biochemical, small-molecule microarray, 635 nm fluorescence scan, primary screen (AID 1106); details: higher = more signal;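 also: score merges emission near 667 nm with signal to noise over three replicate slides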
[10] = system: Inhibin beta A chain (activin A); assay: small molecules binding activin A – biochemical, small-molecule microarray, 635 nm fluorescence scan, primary screen (AID 1107); details: INHBA, higher = more signal;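 also: mouse activin A protein probed at 4.33 µg/mL on printed slides; score merges bound-protein fluorescence near 667 nm with spot signal-to-noise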
[11] = system: Human papillomavirus type 1a protein E7 (residues 44-93); assay: small molecules binding HPV E7 44-93 – biochemical, small-molecule microarray, residues 44-93, 635 nm fluorescence, primary screen (AID 1108); details: fluorescence 635 nm, higher = more signal;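 also: E7 fragment applied at 1 µg/mL in TBST for 1 h at 4 C; score combines spot fluorescence with its signal to noise ratio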
[12] = hepatitis C replication reporter changes, two-sided – Huh7 cells, luciferase reporter, HCV replication inhibitor project, primary screen (AID 1109); details: Huh7 HCV replicon luciferase reporter, 48 h; higher = more signal;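 also: huh7 hepatoma cells harbouring a luciferase neomycin HCV replicon reporter; luciferase luminescence as measure of HCV replicon replication; test concentration not given here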
[13] = molecular target: Left-right determination factor 2 (Homo sapiens) (UniProt O00292); assay: small molecules binding LEFTY2 protein – biochemical, small-molecule microarray, 635 nm fluorescence scan, primary screen (AID 1110); details: higher = more signal
[14] = molecular target: Calmodulin-1 (Homo sapiens) (UniProt P0DP23); assay: small molecules binding calmodulin-1 with EGTA – biochemical, small-molecule microarray, Cy5-labelled CALM1, profiling panel (AID 1111); details: Cy5-CALM1 binding fluorescence, higher = more signal;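 also: labelled calmodulin applied in Tris saline Tween buffer holding calcium plus EGTA and DTT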
[15] = molecular target: Calmodulin-1 (Homo sapiens) (UniProt P0DP23); assay: small molecules binding Ca-loaded calmodulin-1 – biochemical, small-molecule microarray, Cy5-labelled CALM1, plus calcium, artefact control for SMM control-protein annotation, profiling panel (AID 1112); details: Cy5-CALM1 binding fluorescence, higher = more signal;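 also: score merges spot fluorescence with signal to noise from triplicate slides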
[16] = probe aWnt5a binding to arrayed compounds – biochemical, biotinylated probe, 635/667 nm fluorescence, primary screen (AID 1113); details: small-molecule microarray, higher = more signal;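 also: score merges 667 nm fluorescence intensity with signal-to-noise per printed feature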
[17] = probe aShh binding to arrayed compounds – biochemical, biotinylated probe, 635/667 nm fluorescence, primary screen (AID 1114); details: small-molecule microarray, higher = more signal;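 also: probe is biotin-labelled aShh protein from a stem cell growth factor screen; measures binding of labelled protein to compounds printed on the slide; score merges feature fluorescence at 667 nm with signal-to-noise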
[18] = probe aNog binding to arrayed compounds – biochemical, biotinylated probe, 635/667 nm fluorescence, primary screen (AID 1115); details: small-molecule microarray, higher = more signal;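 also: probe is biotinylated aNog protein used at 0.15 µg/mL for 1 h at 4 C; z-score combines 667 nm fluorescence of each spot with its signal to noise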
[19] = molecular target: Torsin-1A-interacting protein 1 (Homo sapiens) (UniProt Q5JTV8); assay: compound microarray binding of lysate hLAP1 – cell lysate, small-molecule microarray, COS7 lysate, 635/667 nm fluorescence, primary screen (AID 1116); details: 635 nm fluorescence, higher = more signal
[20] = molecular target: Alpha-bungarotoxin (Bungarus multicinctus) (UniProt P60615); assay: compounds binding labelled alpha-BTX control protein – biochemical, small-molecule microarray, Alexa647 label, 635/667 nm fluorescence, artefact control for SMM control protein annotation, profiling panel (AID 1117); details: alpha-BTX-A647 binding fluorescence, higher = more signal
Alpha-bungarotoxin (Bungarus multicinctus), sequence (P60615 whole entry, looked up): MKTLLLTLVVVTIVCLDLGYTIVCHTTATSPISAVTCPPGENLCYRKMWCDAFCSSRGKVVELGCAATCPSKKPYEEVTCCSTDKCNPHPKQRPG

Follistatin-related protein 3 (Homo sapiens), sequence (O95633 whole entry, looked up): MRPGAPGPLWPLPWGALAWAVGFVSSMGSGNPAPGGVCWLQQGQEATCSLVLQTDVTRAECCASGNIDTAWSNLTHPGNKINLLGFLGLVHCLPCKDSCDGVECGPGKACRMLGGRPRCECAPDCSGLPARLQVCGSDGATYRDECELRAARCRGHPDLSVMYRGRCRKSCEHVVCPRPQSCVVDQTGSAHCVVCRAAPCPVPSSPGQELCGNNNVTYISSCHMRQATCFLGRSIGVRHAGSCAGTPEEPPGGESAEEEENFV
Dickkopf-related protein 1 (Homo sapiens), sequence (O94907 whole entry, looked up): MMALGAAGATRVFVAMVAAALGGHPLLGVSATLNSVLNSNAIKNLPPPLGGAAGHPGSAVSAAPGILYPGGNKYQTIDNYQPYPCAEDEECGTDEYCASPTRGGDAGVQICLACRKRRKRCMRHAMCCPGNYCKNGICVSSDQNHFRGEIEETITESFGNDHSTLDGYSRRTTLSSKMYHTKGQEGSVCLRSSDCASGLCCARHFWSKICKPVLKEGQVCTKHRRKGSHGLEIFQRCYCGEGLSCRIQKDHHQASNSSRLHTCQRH
Torsin-1A-interacting protein 1 (Homo sapiens), sequence (Q5JTV8 whole entry, looked up): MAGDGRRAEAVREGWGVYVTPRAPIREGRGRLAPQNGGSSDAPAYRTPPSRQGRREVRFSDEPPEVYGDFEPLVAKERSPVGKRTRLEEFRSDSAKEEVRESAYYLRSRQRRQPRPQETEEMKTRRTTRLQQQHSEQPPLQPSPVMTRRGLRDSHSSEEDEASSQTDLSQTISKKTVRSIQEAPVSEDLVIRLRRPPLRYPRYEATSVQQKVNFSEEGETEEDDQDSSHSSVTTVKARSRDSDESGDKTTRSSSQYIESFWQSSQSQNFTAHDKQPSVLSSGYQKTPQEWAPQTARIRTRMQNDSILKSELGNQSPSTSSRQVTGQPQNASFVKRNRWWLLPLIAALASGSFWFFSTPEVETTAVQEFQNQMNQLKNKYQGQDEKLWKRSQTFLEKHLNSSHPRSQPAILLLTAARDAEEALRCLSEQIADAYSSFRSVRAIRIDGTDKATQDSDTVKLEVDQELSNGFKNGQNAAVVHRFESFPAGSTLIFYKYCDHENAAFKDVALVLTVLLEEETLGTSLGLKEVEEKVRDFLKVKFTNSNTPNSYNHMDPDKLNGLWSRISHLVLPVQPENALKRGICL
Fibroblast growth factor 10 (Homo sapiens), sequence (O15520 whole entry, looked up): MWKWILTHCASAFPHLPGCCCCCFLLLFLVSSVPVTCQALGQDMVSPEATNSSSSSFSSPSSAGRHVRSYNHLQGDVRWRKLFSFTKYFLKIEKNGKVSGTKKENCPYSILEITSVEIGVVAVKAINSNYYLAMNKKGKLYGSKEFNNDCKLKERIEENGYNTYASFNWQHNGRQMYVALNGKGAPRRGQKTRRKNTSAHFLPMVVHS
Epidermal growth factor receptor (Homo sapiens), sequence (P00533 whole entry, looked up): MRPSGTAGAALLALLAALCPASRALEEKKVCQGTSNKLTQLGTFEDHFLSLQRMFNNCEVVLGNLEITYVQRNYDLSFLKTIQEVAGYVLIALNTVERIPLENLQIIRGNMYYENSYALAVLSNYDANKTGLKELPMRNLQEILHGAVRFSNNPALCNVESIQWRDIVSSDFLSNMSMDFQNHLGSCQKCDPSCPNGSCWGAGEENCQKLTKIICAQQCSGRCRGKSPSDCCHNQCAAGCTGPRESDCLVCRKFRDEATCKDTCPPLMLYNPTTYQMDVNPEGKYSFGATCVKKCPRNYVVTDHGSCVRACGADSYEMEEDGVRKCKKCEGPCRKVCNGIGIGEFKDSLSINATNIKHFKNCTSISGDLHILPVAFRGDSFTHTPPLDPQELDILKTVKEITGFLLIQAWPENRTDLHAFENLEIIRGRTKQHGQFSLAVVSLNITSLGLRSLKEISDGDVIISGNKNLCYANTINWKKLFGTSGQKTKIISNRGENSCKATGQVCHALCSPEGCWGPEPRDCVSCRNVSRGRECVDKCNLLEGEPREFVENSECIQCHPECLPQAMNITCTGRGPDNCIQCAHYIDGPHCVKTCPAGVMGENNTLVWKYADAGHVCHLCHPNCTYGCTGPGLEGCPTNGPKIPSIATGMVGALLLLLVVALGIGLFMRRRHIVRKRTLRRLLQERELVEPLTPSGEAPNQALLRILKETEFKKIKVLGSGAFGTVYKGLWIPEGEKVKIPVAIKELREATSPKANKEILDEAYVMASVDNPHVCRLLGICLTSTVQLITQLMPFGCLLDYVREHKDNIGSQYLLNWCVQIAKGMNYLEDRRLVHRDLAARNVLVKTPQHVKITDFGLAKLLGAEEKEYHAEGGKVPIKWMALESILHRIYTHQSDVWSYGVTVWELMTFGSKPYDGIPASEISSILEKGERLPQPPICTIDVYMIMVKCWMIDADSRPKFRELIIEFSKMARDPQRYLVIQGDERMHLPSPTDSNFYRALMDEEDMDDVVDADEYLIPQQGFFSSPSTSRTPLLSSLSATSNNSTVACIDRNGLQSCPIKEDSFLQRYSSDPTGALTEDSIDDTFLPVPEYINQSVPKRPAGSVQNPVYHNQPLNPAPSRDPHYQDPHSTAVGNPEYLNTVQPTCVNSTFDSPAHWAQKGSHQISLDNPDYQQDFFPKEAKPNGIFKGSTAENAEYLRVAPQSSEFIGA
Left-right determination factor 2 (Homo sapiens), sequence (O00292 whole entry, looked up): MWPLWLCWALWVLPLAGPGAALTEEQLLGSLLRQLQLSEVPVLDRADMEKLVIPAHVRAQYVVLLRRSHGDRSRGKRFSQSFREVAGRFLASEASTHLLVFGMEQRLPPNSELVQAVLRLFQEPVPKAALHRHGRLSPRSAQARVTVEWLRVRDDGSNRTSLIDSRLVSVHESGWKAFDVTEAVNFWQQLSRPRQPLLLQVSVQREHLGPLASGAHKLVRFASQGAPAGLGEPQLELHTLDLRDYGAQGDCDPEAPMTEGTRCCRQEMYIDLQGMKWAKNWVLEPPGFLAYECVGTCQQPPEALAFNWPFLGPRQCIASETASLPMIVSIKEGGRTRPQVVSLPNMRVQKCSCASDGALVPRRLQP

Row | SMILES | composite z-score [1] | composite z-score [2] | composite z-score [3] | z-score [4] | composite z-score [5] | composite z-score [6] | composite z-score [7] | composite z-score [8] | composite z-score [9] | composite z-score [10] | composite z-score [11] | z-score [12] | composite z-score [13] | composite z-score [14] | composite z-score [15] | composite z-score [16] | composite z-score [17] | composite z-score [18] | composite z-score [19] | composite z-score [20]
1 | CCOC(=O)c1ccc(NC(=O)O[C@H]2[C@H](OC(=O)Nc3ccc4c(c3)OCO4)[C@H](OC(=O)Nc3ccc4c(c3)OCO4)[C@@H](OC)O[C@@H]2CO)cc1 | 1.56 | 0.901 | 0.944 | 0.646 (inactive) | 1.33 | 1.33 | 0.517 | 1.39 | 1 | 0.673 | 1.03 | 0.295 | 0.803 | 1.41 | -0.179 | 0.0771 | 0.369 | 0.252 | 0.645 | 1.22
2 | CCOC(=O)C1=CC[C@@H](c2ccc(OCc3ccccc3)c(OC)c2)N(S(=O)(=O)c2ccc(C)cc2)[C@H]1c1ccc(SC)cc1 | 1.26 | 0.842 | 1.04 | 0.236 (inactive) | 1.1 | 0.587 | 0.838 | 1.12 | 0.174 | 0.994 | 1.4 | -1.75 | 0.458 | 1.23 | 0.298 | 0.155 | 0.0659 | 1.1 | 0.746 | 0.573
3 | NC(N)=NCCCn1cc(CNC(=O)[C@@H](N)Cc2ccccc2)nn1 | 1.23 | 0.174 | 0.34 | 0.292 (inactive) | 0.697 | 0.0853 | -0.38 | 1.36 | 0.0571 | 0.9 | -0.15 | -0.332 | 0.566 | -0.806 | -0.458 | -0.128 | -0.0146 | 0.0472 | 0.984 | 0.0071
4 | Cc1ccc(S[C@]2(C(=O)NCCCN(C)C)CC(=O)N(C3CCCCC3)[C@@H]2c2ccc(CO)cc2)cc1 | -0.0346 | 0.348 | 0.893 | 0.104 (inactive) | -0.89 | -0.464 | -0.674 | -0.811 | -0.774 | 0.83 | -0.246 | -2.51 | -0.992 | -0.596 | -0.677 | -0.129 | -0.0035 | -0.255 | -0.549 | -0.123
5 | CCCC[C@@H]1C[C@H]1[C@@H](NC(=O)Cc1ccccc1)c1ccc(-c2ccccc2)cc1 | -0.146 | -0.0423 | 0.712 | -1.26 (inactive) | 0.0191 | 0.117 | 0.172 | 0.135 | -0.46 | 0.685 | 1.24 | -0.783 | -0.319 | 0.538 | 0.588 | -0.0276 | 0.0098 | -0.0503 | 0.487 | 0.263
6 | O=C1O[C@@H](c2ccccc2)[C@@H](c2ccccc2)N2[C@@H](c3ccccc3OCCO)[C@]3(C(=O)Nc4ccc(C#CCCO)cc43)[C@@H](C(=O)N3CCCCCCC3)[C@H]12 | 2.19 | 3.2 | 1.87 | -1.32 (inactive) | 1.71 | 1.45 | 2.05 | 1.78 | 2.69 | 2.05 | 1.51 | -1.74 | 1.82 | 3.18 | 1.89 | 1.64 | 3.42 | 3.79 | 5.67 | 4.61
7 | Cc1ccc(S[C@]2(C(=O)NCC(F)(F)F)CC(=O)N(C3CCCCC3)[C@@H]2c2ccc(CO)cc2I)cc1 | 0.894 | 0.119 | 0.408 | -0.635 (inactive) | 0.919 | 1.24 | 0.395 | 0.914 | 0.133 | 0.469 | 1.42 | -2.3 | 0.394 | 1.01 | -0.077 | -0.122 | 0.184 | -0.422 | 0.958 | 0.587
8 | CCOC(=O)C1=CC[C@@H](c2cccc(Cl)c2)N(S(=O)(=O)c2ccc(C)cc2)C1 | 0.925 | 0.419 | 0.877 | -2.03 (inactive) | 0.674 | 0.0076 | 0.101 | -0.0034 | 0.0677 | 0.539 | 0.412 | -1.76 | -0.326 | 1.06 | 0.573 | -0.232 | -0.0035 | 0.424 | 2.68 | 0.703
9 | C=CCOC(=O)[C@H]1[C@@H]2C(=O)O[C@@H](c3ccccc3)[C@@H](c3ccccc3)N2[C@@H](c2ccc(OCCOC(=O)[C@H]3C[C@H]4C(=O)N[C@@H](CCCCNC(C)=O)C(=O)N4[C@H]3c3ccc(O)cc3)cc2)[C@]12C(=O)Nc1ccccc12 | 0.611 | 0.258 | 0.493 | -1.18 (inactive) | 0.776 | 1.28 | 0.915 | 0.932 | 1.31 | 0.351 | 0.94 | -0.103 | 0.594 | 1.03 | 0.328 | -0.124 | 0.157 | 0.0322 | 1.67 | 1.89
10 | CCOC(=O)C1=CC[C@@H](c2ccccc2C(F)(F)F)N(S(=O)(=O)c2ccc(C)cc2)[C@H]1c1ccc(C#N)cc1 | 0.668 | 0.648 | 0.276 | -0.476 (inactive) | 0.719 | 1.2 | 0.593 | 0.772 | 0.35 | 0.307 | 0.325 | 0.65 | 0.327 | 1.63 | 0.697 | -0.0152 | -0.283 | -0.301 | 0.408 | 0.969
11 | O=C1O[C@H](c2ccccc2)[C@H](c2ccccc2)N2[C@H]1[C@@H](C(=O)Nc1nc3ccccc3s1)[C@]1(C(=O)Nc3ccc(C#CC4(O)CCCCCC4)cc31)[C@H]2c1ccccc1OCCO | 1.55 | -0.074 | -0.353 | -0.215 (inactive) | 1.35 | 1.33 | 0.49 | 1.32 | 0.452 | -0.0311 | 1.37 | -2.69 | 0.561 | 1.04 | -0.243 | 0.0068 | 0.0469 | 0.345 | 1.34 | 0.0934

Source: PubChem BioAssay
